The inhibition is the change of the read-out against control, counted positive when it falls.

These results are taken from ChEMBL document CHEMBL1961873, “Compounds: GSK PKIS; Assays: Nanosyn kinase panel” (2012).

Chain of Serine/threonine-protein kinase PAK 1 (Homo sapiens) (Q13153 whole entry): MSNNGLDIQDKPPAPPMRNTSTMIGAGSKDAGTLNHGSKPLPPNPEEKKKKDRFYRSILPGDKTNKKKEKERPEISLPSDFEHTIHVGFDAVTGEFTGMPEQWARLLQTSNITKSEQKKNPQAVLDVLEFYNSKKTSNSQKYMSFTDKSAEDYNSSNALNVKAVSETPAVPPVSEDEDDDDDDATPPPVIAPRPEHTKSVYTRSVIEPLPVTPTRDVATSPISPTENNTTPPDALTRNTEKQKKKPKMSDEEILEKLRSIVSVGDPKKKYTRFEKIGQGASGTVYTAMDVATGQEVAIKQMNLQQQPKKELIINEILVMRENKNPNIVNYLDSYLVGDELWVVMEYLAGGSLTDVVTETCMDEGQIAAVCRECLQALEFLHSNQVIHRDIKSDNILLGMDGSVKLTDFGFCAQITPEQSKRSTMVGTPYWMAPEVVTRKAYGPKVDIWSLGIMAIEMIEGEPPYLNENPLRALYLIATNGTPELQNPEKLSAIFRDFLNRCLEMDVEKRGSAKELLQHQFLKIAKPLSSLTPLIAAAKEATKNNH

The first experiment addresses Serine/threonine-protein kinase PAK 1 (Homo sapiens) (UniProt Q13153). The settings on record: at 0.1 µM.
Regarding `c1ccc(COc2ccc(Nc3ncnc4ccc(-c5ccco5)cc34)cc2)cc1`, the inhibition worked out at 5.7%.
For the compound `COc1ccc2c(-c3ccnc(Nc4cccc(OC(F)(F)F)c4)n3)cnn2n1`, the inhibition came to 8.76%.
Take `CN1CCC(n2cnc(-c3ccc(F)cc3)c2-c2ccnc(N)n2)CC1`: the inhibition is -0.17%.
In the case of `COc1ccc(-c2cc(-c3c[nH]nc3-c3ccccn3)ccn2)cc1`, the inhibition is 0.78%.
On the same count and under the same terms, in the case of `Cc1cccc(Nc2ncc(-c3ccccc3)o2)c1` it was -2.05%; in that of `COC(=O)c1sc(-n2cnc3cc(OC)c(OC)cc32)cc1OCc1ccccc1C(F)(F)F`, 7.38%.
Take `N#Cc1c(NC(=O)CN2CCOCC2)sc2c1CCCC2`: the inhibition turned out to be 8.81%.
Consider `COc1ccc(-c2cc3c(N)ncnc3o2)cc1`, for which the inhibition was -2.64%.
Same read-out and setting: as for `N#Cc1c(NC(=O)c2ccc(F)cc2)sc2c1CCCC2`, the figure is -0.82%; as for `Cc1ccc2c(-c3ccnc(Nc4ccccc4)n3)c(-c3ccc(F)cc3)nn2n1`, 3.46%.
On the same count and under the same terms, in the case of `CNC(=O)c1cc(-c2ccc(F)cc2)cc(-c2ccc(S(=O)(=O)N3CCCC3)cc2)c1N` it was 3.68%.
With `Cc1ccc(O)cc1Nc1ccnc2cc(-c3ccccn3)ccc12`, the inhibition stood at 7.92%.
`CCc1nn2ncccc2c1-c1ccnc(NC2CC2)n1`: the inhibition worked out at 3.36%.
The same measure, in the same setting: in the case of `CCCN1CCC(c2ccc(Nc3nc(Nc4cc(F)ccc4C(N)=O)c4cc[nH]c4n3)c(OC)c2)CC1` it was 5.31%.
On the same count and under the same terms, in the case of `Fc1ccc(-c2nn3ccccc3c2-c2ccncc2)cc1` it was 3.29%; in that of `O=C(O[C@H]1CN[C@H](C#Cc2cc3ncnc(Nc4ccc(Cc5ccccc5)cc4)c3s2)C1)N1CCOCC1`, 0.1%.
Regarding `COc1ccc(-c2nn3ncccc3c2-c2ccnc(Nc3ccc4c(c3)OCCO4)n2)cc1`, the inhibition turned out to be 3.86%.
On to `CN(C)CCOc1ccc(-c2nc(-c3ccncc3)c(-c3ccc4c(c3)CC/C4=N\O)[nH]2)cc1`, for which the inhibition was found to be 4.61%.
For the compound `CCN1CCC(CC(=O)Nc2n[nH]c3nnc(-c4cccc(F)c4F)cc23)CC1`, the inhibition is 3.95%.
For `COc1cccc(-c2c[nH]c3c(N/N=C/c4ccncc4)ncnc23)c1`, the inhibition was determined as 2.35%.
Still for that read-out and setting: as for `Fc1ccc(-c2nn3ncccc3c2-c2ccnc(Nc3ccc4c(c3)OCCO4)n2)cc1`, the figure is 5.7%; as for `COc1cc(Nc2nccc(Nc3ccc4c(C)n[nH]c4c3)n2)cc(OC)c1OC`, 2.19%.
In the case of `CC(C)COC(=O)c1ccc2c(c1)/C(=C/Nc1ccc(S(N)(=O)=O)cc1)C(=O)N2`, the inhibition was -0.34%.
The same measure, in the same setting: in the case of `NS(=O)(=O)c1ccc(N/N=C2\C(=O)Nc3ccc4ncccc4c32)cc1` it was 5.44%; in that of `COc1cc(N2CCN(C(C)C)CC2)ccc1Nc1nc(Nc2ccc(F)cc2C(N)=O)c2cc[nH]c2n1`, 3.63%.
With `CCn1c(-c2nonc2N)nc2c(C#CC(C)(C)O)ncc(OC3CCNCC3)c21`, the inhibition came to 2.8%.
For `CNC(=O)c1cccc(C#Cc2cncnc2Nc2ccc(OCc3cccc(F)c3)c(Cl)c2)c1`, the inhibition amounted to 2.05%.
Regarding `Fc1cccc(COc2ccc(Nc3ncnc4sc(-c5ccco5)cc34)cc2Cl)c1`, the inhibition came out at 5.72%.
Regarding `c1ccc(-c2nc3n(c2-c2ccc4c(c2)OCO4)CCC3)nc1`, the inhibition was determined as 3.44%.
For `O=S(=O)(CCNCc1ccc(-c2ccc3ncnc(Nc4ccc(OCc5cccc(F)c5)c(Cl)c4)c3c2)o1)c1ccccc1`, the inhibition was found to be 10%.
Consider `COc1cc(/C=N/Nc2ncnc3[nH]ncc23)ccc1O`, for which the inhibition is 1.82%.
The same measure, in the same setting: as for `CS(=O)(=O)CCNCc1coc(-c2ccc3ncnc(Nc4ccc(OCc5ccccc5)cc4)c3c2)c1`, the figure is 2.37%; as for `COc1cc2c(cc1Nc1nc(Nc3ccsc3C(N)=O)c3cc[nH]c3n1)N(C(=O)CN(C)C)CCC2(C)C`, 8.7%.

Another experiment has the same target. To be noted: at 1 µM.
In the case of `c1ccc(COc2ccc(Nc3ncnc4ccc(-c5ccco5)cc34)cc2)cc1`, the inhibition is 3.88%.
As for `COc1ccc2c(-c3ccnc(Nc4cccc(OC(F)(F)F)c4)n3)cnn2n1`, the inhibition came to 7.47%.
In the case of `CN1CCC(n2cnc(-c3ccc(F)cc3)c2-c2ccnc(N)n2)CC1`, the inhibition came out at 3.27%.
Take `COc1ccc(-c2cc(-c3c[nH]nc3-c3ccccn3)ccn2)cc1`: the inhibition came to 3.96%.
With `Cc1cccc(Nc2ncc(-c3ccccc3)o2)c1`, the inhibition amounted to 3.35%.
As to `COC(=O)c1sc(-n2cnc3cc(OC)c(OC)cc32)cc1OCc1ccccc1C(F)(F)F`, the inhibition was determined as 9.12%.
As to `N#Cc1c(NC(=O)CN2CCOCC2)sc2c1CCCC2`, the inhibition stood at 4.43%.
For the compound `COc1ccc(-c2cc3c(N)ncnc3o2)cc1`, the inhibition was -0.27%.
On the same count and under the same terms, as for `N#Cc1c(NC(=O)c2ccc(F)cc2)sc2c1CCCC2`, the figure is 3.8%; as for `Cc1ccc2c(-c3ccnc(Nc4ccccc4)n3)c(-c3ccc(F)cc3)nn2n1`, 6.67%.
Still for that read-out and setting: in the case of `CNC(=O)c1cc(-c2ccc(F)cc2)cc(-c2ccc(S(=O)(=O)N3CCCC3)cc2)c1N` it was 9.51%; in that of `Cc1ccc(O)cc1Nc1ccnc2cc(-c3ccccn3)ccc12`, 8.64%.
With `CCc1nn2ncccc2c1-c1ccnc(NC2CC2)n1`, the inhibition worked out at 4.68%.
Take `CCCN1CCC(c2ccc(Nc3nc(Nc4cc(F)ccc4C(N)=O)c4cc[nH]c4n3)c(OC)c2)CC1`: the inhibition was found to be 3.04%.
Regarding `Fc1ccc(-c2nn3ccccc3c2-c2ccncc2)cc1`, the inhibition was found to be 1.62%.
On the same count and under the same terms, as for `O=C(O[C@H]1CN[C@H](C#Cc2cc3ncnc(Nc4ccc(Cc5ccccc5)cc4)c3s2)C1)N1CCOCC1`, the figure is 2.79%; as for `COc1ccc(-c2nn3ncccc3c2-c2ccnc(Nc3ccc4c(c3)OCCO4)n2)cc1`, -2.26%.
As to `CN(C)CCOc1ccc(-c2nc(-c3ccncc3)c(-c3ccc4c(c3)CC/C4=N\O)[nH]2)cc1`, the inhibition was found to be 9.24%.
Turning to `CCN1CCC(CC(=O)Nc2n[nH]c3nnc(-c4cccc(F)c4F)cc23)CC1`, the inhibition turned out to be 4.17%.
With `COc1cccc(-c2c[nH]c3c(N/N=C/c4ccncc4)ncnc23)c1`, the inhibition was 1.11%.
Turning to `Fc1ccc(-c2nn3ncccc3c2-c2ccnc(Nc3ccc4c(c3)OCCO4)n2)cc1`, the inhibition worked out at 9.76%.
As to `COc1cc(Nc2nccc(Nc3ccc4c(C)n[nH]c4c3)n2)cc(OC)c1OC`, the inhibition was found to be 7.51%.
On the same count and under the same terms, in the case of `CC(C)COC(=O)c1ccc2c(c1)/C(=C/Nc1ccc(S(N)(=O)=O)cc1)C(=O)N2` it was 1.52%; in that of `NS(=O)(=O)c1ccc(N/N=C2\C(=O)Nc3ccc4ncccc4c32)cc1`, 7.55%.
On to `COc1cc(N2CCN(C(C)C)CC2)ccc1Nc1nc(Nc2ccc(F)cc2C(N)=O)c2cc[nH]c2n1`, for which the inhibition was found to be 7.46%.
For the compound `CCn1c(-c2nonc2N)nc2c(C#CC(C)(C)O)ncc(OC3CCNCC3)c21`, the inhibition turned out to be 8.91%.
The same measure, in the same setting: in the case of `CNC(=O)c1cccc(C#Cc2cncnc2Nc2ccc(OCc3cccc(F)c3)c(Cl)c2)c1` it was 1.45%.
`Fc1cccc(COc2ccc(Nc3ncnc4sc(-c5ccco5)cc34)cc2Cl)c1`: the inhibition amounted to 4.19%.
`c1ccc(-c2nc3n(c2-c2ccc4c(c2)OCO4)CCC3)nc1`: the inhibition came to 6.33%.
On to `O=S(=O)(CCNCc1ccc(-c2ccc3ncnc(Nc4ccc(OCc5cccc(F)c5)c(Cl)c4)c3c2)o1)c1ccccc1`, for which the inhibition amounted to 7.19%.
Regarding `COc1cc(/C=N/Nc2ncnc3[nH]ncc23)ccc1O`, the inhibition is 6.64%.
As to `CS(=O)(=O)CCNCc1coc(-c2ccc3ncnc(Nc4ccc(OCc5ccccc5)cc4)c3c2)c1`, the inhibition came to 4.92%.
With `COc1cc2c(cc1Nc1nc(Nc3ccsc3C(N)=O)c3cc[nH]c3n1)N(C(=O)CN(C)C)CCC2(C)C`, the inhibition is 7.09%.
